Measured values published in the supplement of paper PMC12669032.
Several values for one entry are separate records, joined by “and”; a condition that tells them apart may be missing. Equal values may be shown once.

These compounds were tested on Bacteroides stercoris (assay: growth AUC relative to DMSO control (median of replicates) (fraction); higher = more growth (less inhibition), active = hit call of the paper). Settings: 20 µM; 24 h;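 active = AUC reduced over 20% with Padj below 0.05 in at least 2 of 3 replicates; inactive = otherwise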.
Procedure, shortened: (§1)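 Each value is the median of three biological replicates, grown on separate days, of a gut bacterial monoculture incubated anaerobically at 37 °C in mGAM with 20 µM compound (1% DMSO). Cultures started at OD600 0.05 and were read at OD600 hourly for 24 h, with the minimum OD set to 0. Area under the growth curve was normalised to the plate median of solvent-only wells, or to row and column medians on the industrial chemical plate.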

SMILES	growth AUC
Nc1cc(Cl)cc(C(=O)O)c1Cl	1.06 (inactive)
CCOP(=S)(OCC)Oc1cnccn1	0.979 (inactive)
O=C(O)C(F)(F)C(F)(F)C(F)(F)C(F)(F)C(F)(F)C(F)(F)C(F)(F)C(F)(F)F	1.08 (inactive)
CCOP(=S)(OCC)SCSCC	0.942 (inactive)
CCOCn1c(-c2ccc(Cl)cc2)c(C#N)c(Br)c1C(F)(F)F	0.914 (inactive)
CCS(=O)(=O)c1cccnc1S(=O)(=O)NC(=O)Nc1nc(OC)cc(OC)n1	0.963 (inactive)
CCNc1nc(NC(C)C)nc(SC)n1	1.19 (inactive)
CN1COCN(Cc2cnc(Cl)s2)/C1=N/[N+](=O)[O-]	1.03 (inactive)
COP(=S)(NC(C)C)Oc1ccccc1C(=O)OC(C)C (stereo not drawn)	1.04 (inactive)
COC(=O)C(C)(Cl)Cl	1 (inactive)
CCCCOCN(C(=O)CCl)c1c(CC)cccc1CC	1.25 (inactive)
CC1(C)C(C=C(Cl)Cl)C1C(=O)OC(C#N)c1ccc(F)c(Oc2ccccc2)c1 (mixture of isomers)	0.95 (inactive)
CCOC(=O)CC(SP(=O)(OC)OC)C(=O)OCC (stereo not drawn)	0.976 (inactive)
CCNc1nc(Cl)nc(NC(C)C)n1	0.964 (inactive)
Cc1cccc(C)c1N	1.03 (inactive)
CN(C)C(=O)Nc1ccc(Cl)cc1	1.05 (inactive)
CCCCNC(=O)n1c(NC(=O)OC)nc2ccccc21	1.01 (inactive)
N#Cc1cc(I)c(O)c(I)c1	0.939 (inactive)
CCOP(=S)(OCC)Oc1cc(Cl)c(Br)cc1Cl	0.953 (inactive)
Cc1cnc(C2=NC(C)(C(C)C)C(=O)N2)c(C(=O)O)c1 (stereo not drawn)	0.976 (inactive)

SMILES	growth AUC
CC1(C)CCC(Cc2ccc(Cl)cc2)C1(O)Cn1cncn1 (stereo not drawn)	1.35 (inactive)
CCCN(CCC)c1c([N+](=O)[O-])cc(S(C)(=O)=O)cc1[N+](=O)[O-]	0.856 (inactive)
Cc1occc1C(=O)Nc1ccccc1	0.952 (inactive)
CCCOCC(=Nc1ccc(Cl)cc1C(F)(F)F)n1ccnc1	1.16 (inactive)
Nc1cc(Cl)cc(Cl)c1	1.33 (inactive)
O=C(O)COc1cc(Cl)c(Cl)cc1Cl	0.978 (inactive)
Cc1cc(Cl)ccc1N=CN(C)C	0.985 (inactive)
CNC(=O)Oc1cc(C)cc(C(C)C)c1	0.938 (inactive)
CCOc1cc(Oc2ccc(C(F)(F)F)cc2Cl)ccc1[N+](=O)[O-]	0.905 (inactive)
O=[N+]([O-])c1c(Cl)c(Cl)c(Cl)c(Cl)c1Cl	0.986 (inactive)
CC(Cc1ccc(C(C)(C)C)cc1)CN1CCCCC1 (stereo not drawn)	1.15 (inactive)
CNC(=O)c1cc(C#N)cc(C)c1NC(=O)c1cc(Br)nn1-c1ncccc1Cl	0.933 (inactive)
O=P(Oc1ccccc1)(Oc1ccccc1)Oc1ccccc1	0.755 (active)
CC(=NC#N)N(C)Cc1ccc(Cl)nc1	1.08 (inactive) and 0.985 (inactive)
CO/N=C(/C1=NOCCO1)c1ccccc1Oc1ncnc(Oc2ccccc2Cl)c1F	0.941 (inactive)
Cc1ccn2nc(S(=O)(=O)Nc3c(F)cccc3F)nc2n1	0.955 (inactive)
N#Cc1c(Cl)c(Cl)c(Cl)c(C#N)c1Cl	0.566 (active)
C=CCC1=C(C)C(OC(=O)[C@@H]2[C@@H](C=C(C)C)C2(C)C)CC1=O (stereo partly drawn)	1.08 (inactive)
O=C(O)CNCP(=O)(O)O	1.08 (inactive)

What follows are compounds tested on Bacteroides thetaiotaomicron in the same assay as above. Settings: 20 µM; 24 h.
Procedure, shortened: as §1

SMILES	growth AUC
Nc1cc(Cl)cc(C(=O)O)c1Cl	1 (inactive)
CCOP(=S)(OCC)Oc1cnccn1	0.985 (inactive)
O=C(O)C(F)(F)C(F)(F)C(F)(F)C(F)(F)C(F)(F)C(F)(F)C(F)(F)C(F)(F)F	1.07 (inactive)
CCOP(=S)(OCC)SCSCC	0.997 (inactive)
CCOCn1c(-c2ccc(Cl)cc2)c(C#N)c(Br)c1C(F)(F)F	0.95 (inactive)
CCS(=O)(=O)c1cccnc1S(=O)(=O)NC(=O)Nc1nc(OC)cc(OC)n1	0.981 (inactive)
CCNc1nc(NC(C)C)nc(SC)n1	0.985 (inactive)
CN1COCN(Cc2cnc(Cl)s2)/C1=N/[N+](=O)[O-]	0.999 (inactive)
COP(=S)(NC(C)C)Oc1ccccc1C(=O)OC(C)C (stereo not drawn)	0.907 (inactive)
COC(=O)C(C)(Cl)Cl	1.04 (inactive)
CCCCOCN(C(=O)CCl)c1c(CC)cccc1CC	0.923 (inactive)
CC1(C)C(C=C(Cl)Cl)C1C(=O)OC(C#N)c1ccc(F)c(Oc2ccccc2)c1 (mixture of isomers)	1.01 (inactive)
CCOC(=O)CC(SP(=O)(OC)OC)C(=O)OCC (stereo not drawn)	1.01 (inactive)
CCNc1nc(Cl)nc(NC(C)C)n1	1.01 (inactive)
Cc1cccc(C)c1N	1.04 (inactive)
CN(C)C(=O)Nc1ccc(Cl)cc1	0.973 (inactive)
CCCCNC(=O)n1c(NC(=O)OC)nc2ccccc21	0.999 (inactive)
N#Cc1cc(I)c(O)c(I)c1	0.919 (inactive)
CCOP(=S)(OCC)Oc1cc(Cl)c(Br)cc1Cl	0.979 (inactive)
Cc1cnc(C2=NC(C)(C(C)C)C(=O)N2)c(C(=O)O)c1 (stereo not drawn)	1.01 (inactive)

SMILES	growth AUC
CC1(C)CCC(Cc2ccc(Cl)cc2)C1(O)Cn1cncn1 (stereo not drawn)	0.93 (inactive)
CCCN(CCC)c1c([N+](=O)[O-])cc(S(C)(=O)=O)cc1[N+](=O)[O-]	0.987 (inactive)
Cc1occc1C(=O)Nc1ccccc1	1.02 (inactive)
CCCOCC(=Nc1ccc(Cl)cc1C(F)(F)F)n1ccnc1	0.934 (inactive)
Nc1cc(Cl)cc(Cl)c1	1.01 (inactive)
O=C(O)COc1cc(Cl)c(Cl)cc1Cl	0.985 (inactive)
Cc1cc(Cl)ccc1N=CN(C)C	1.03 (inactive)
CNC(=O)Oc1cc(C)cc(C(C)C)c1	0.967 (inactive)
CCOc1cc(Oc2ccc(C(F)(F)F)cc2Cl)ccc1[N+](=O)[O-]	1.01 (inactive)
O=[N+]([O-])c1c(Cl)c(Cl)c(Cl)c(Cl)c1Cl	0.915 (inactive)
CC(Cc1ccc(C(C)(C)C)cc1)CN1CCCCC1 (stereo not drawn)	0.974 (inactive)
CNC(=O)c1cc(C#N)cc(C)c1NC(=O)c1cc(Br)nn1-c1ncccc1Cl	0.982 (inactive)
O=P(Oc1ccccc1)(Oc1ccccc1)Oc1ccccc1	0.901 (inactive)
CC(=NC#N)N(C)Cc1ccc(Cl)nc1	0.987 (inactive) and 0.95 (inactive)
CO/N=C(/C1=NOCCO1)c1ccccc1Oc1ncnc(Oc2ccccc2Cl)c1F	0.961 (inactive)
Cc1ccn2nc(S(=O)(=O)Nc3c(F)cccc3F)nc2n1	0.985 (inactive)
N#Cc1c(Cl)c(Cl)c(Cl)c(C#N)c1Cl	0.0851 (active)
C=CCC1=C(C)C(OC(=O)[C@@H]2[C@@H](C=C(C)C)C2(C)C)CC1=O (stereo partly drawn)	0.96 (inactive)
O=C(O)CNCP(=O)(O)O	1.02 (inactive)
